{"source": "PubChem BioAssay AID488815", "about": "(Broad Institute, 2010)", "note": "Results with a measured potency or affinity are listed apart. Results filed as inconclusive are left out. Activity calls are given as the source filed them. No rule for the calls is given here."}
{"biological_target": "CAAX prenyl protease 1 (Saccharomyces cerevisiae (strain ATCC 204508 / S288c)) (UniProt P47154)", "sequence (P47154 whole entry, looked up)": "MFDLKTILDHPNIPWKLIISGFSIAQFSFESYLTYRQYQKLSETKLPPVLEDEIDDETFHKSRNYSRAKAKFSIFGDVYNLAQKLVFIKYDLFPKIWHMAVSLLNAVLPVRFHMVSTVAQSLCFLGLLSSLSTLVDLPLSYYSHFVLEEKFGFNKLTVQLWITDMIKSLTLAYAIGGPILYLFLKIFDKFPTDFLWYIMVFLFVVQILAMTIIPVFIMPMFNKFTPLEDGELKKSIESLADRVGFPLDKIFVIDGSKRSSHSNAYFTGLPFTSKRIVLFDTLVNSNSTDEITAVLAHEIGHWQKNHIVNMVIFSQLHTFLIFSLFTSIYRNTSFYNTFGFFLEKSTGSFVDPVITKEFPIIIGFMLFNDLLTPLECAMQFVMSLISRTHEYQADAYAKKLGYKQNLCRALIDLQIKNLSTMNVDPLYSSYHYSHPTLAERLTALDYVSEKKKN", "test": "yeast CAAX protease Ste24 inhibition – biochemical, S. cerevisiae, plate reader, cherry-pick, dose response (AID 488815)", "conditions": "series mostly up to 10 µM"}
{"smiles": "Cc1ccc(C(=O)N2N=C(c3ccccc3O)CC2c2ccccc2)cc1", "note": "(centres undefined)", "outcome": "inactive"}
{"smiles": "CC1CCN(C(=O)C2CCN(S(=O)(=O)c3ccc(-n4cnnn4)cc3)CC2)CC1", "outcome": "inactive"}
{"smiles": "O=C(CN1CCC(NC(=O)c2ccc(Br)cc2)CC1)NCc1cccs1", "outcome": "inactive"}
{"smiles": "COc1ccc(Cc2nc3ccc(C(=O)N4CCCC4)cc3o2)cc1", "outcome": "inactive"}
{"smiles": "CCC(COC)NC(=O)CCc1nnc(Cc2cccc(C(F)(F)F)c2)o1", "note": "(centres undefined)", "outcome": "inactive"}
{"smiles": "COc1ccc(-c2cc(C(=O)NCCCN3CCCC3=O)c3ccccc3n2)cc1", "outcome": "inactive"}
{"smiles": "COc1ccc(-n2c(SCc3ccc([N+](=O)[O-])cc3)nnc2-c2ccc(C)cc2)cc1", "outcome": "inactive"}
{"smiles": "Cc1ccccc1OC(C)C(=O)N1CCC(Cc2ccccc2)CC1", "note": "(centres undefined)", "outcome": "inactive"}
{"smiles": "Cc1cc(-c2ccccc2)n2nc(C)c(C#N)c2n1", "outcome": "inactive"}
{"smiles": "Cc1cc(NC(=O)c2oc3ccccc3c2C)ccc1-n1cnnn1", "outcome": "inactive"}
{"smiles": "CC(=O)c1c(O)cc(O)c(C(C)=O)c1O", "outcome": "inactive"}
{"smiles": "CC1CCN(C(=O)c2cc3nc(-c4ccccc4)cc(-c4ccccc4)n3n2)CC1", "outcome": "inactive"}
{"smiles": "N/C(Cc1ccc([N+](=O)[O-])cc1)=N\\OC(=O)c1ccc2ccccc2c1", "outcome": "inactive"}
{"smiles": "CN(C)CCN(C(=O)c1ccc2ccccc2c1)c1nc2ccc(F)cc2s1", "outcome": "inactive"}
{"smiles": "COc1ccccc1-n1c(-c2ccccc2)c[nH]c1=S", "outcome": "inactive"}
{"smiles": "Cc1ccc(S(=O)(=O)CC(=O)N2CCN(c3ccccc3F)CC2)cc1", "outcome": "inactive"}
{"smiles": "CCCCOc1ccc(Cc2c(COCC)[nH]c(=S)[nH]c2=O)cc1", "outcome": "inactive"}
{"smiles": "CC(C)NCC(O)COCCOc1ccc(Br)cc1", "note": "(centres undefined)", "outcome": "inactive"}
{"smiles": "CC(C)c1cccc(OCC(=O)Nc2ccc(S(=O)(=O)Nc3ccccn3)cc2)c1", "outcome": "inactive"}
{"smiles": "CC(Cc1cccs1)NC(=O)Nc1ccc([N+](=O)[O-])cc1", "note": "(centres undefined)", "outcome": "inactive"}
{"smiles": "O=C(COC(=O)c1ccccc1Cc1ccccc1)NC1CCS(=O)(=O)C1", "note": "(centres undefined)", "outcome": "inactive"}
{"smiles": "CC1=C(C(=O)OCc2ccccc2)C(c2ccc(-c3ccccc3)cc2)NC(=O)N1CCCC(=O)O", "note": "(centres undefined)", "outcome": "inactive"}
{"smiles": "CCOC(=O)c1c(NC(=O)c2cccc(N3C(=O)CCC3=O)c2)sc(C)c1C", "outcome": "inactive"}
{"smiles": "CC(=O)Nc1ccc(Cl)cc1C1COC(=O)C1=N", "note": "(centres undefined)", "outcome": "inactive"}
{"smiles": "O=C(O)CCC(=O)c1ccc(-c2ccccc2)cc1", "outcome": "inactive"}
{"smiles": "COc1ccc(OCC(=O)NS(=O)(=O)c2ccc(Cl)cc2)cc1", "outcome": "inactive"}
{"smiles": "O=C(O)CCc1nc2cc(C(F)(F)F)ccc2n(Cc2ccccc2)c1=O", "outcome": "inactive"}
{"smiles": "Cc1cc(C)n2nc(CC(=O)NNC(=O)c3ccc(N(C)C)cc3)nc2n1", "outcome": "inactive"}
{"smiles": "Cc1ccc(S(=O)(=O)Nc2ccccc2C(=O)NCC2CCCO2)cc1", "note": "(centres undefined)", "outcome": "inactive"}
{"smiles": "COc1cccc(C2CC(c3ccc(Br)cc3)=NN2C(=O)c2ccncc2)c1OC", "note": "(centres undefined)", "outcome": "inactive"}
{"smiles": "COc1ccc(/C=N/NC(=O)c2ccc(Cl)cc2)cc1COC(C)=O", "outcome": "inactive"}
{"smiles": "Cc1cc(C)n(Cc2ccc(NC(=O)c3ccc(COc4ccccc4Br)cc3)cc2)n1", "outcome": "inactive"}
{"smiles": "CC(/C=N\\NC(=O)CN1CCN(S(=O)(=O)c2ccc(C)cc2)CC1)=C\\c1ccccc1", "outcome": "inactive"}
{"smiles": "Cc1nc2c(C)cccn2c(=O)c1NC(=O)COc1ccccc1", "outcome": "inactive"}
{"smiles": "CCN1CCN(CC(O)COc2ccc3c(C)cc(=O)oc3c2)CC1", "note": "(centres undefined)", "outcome": "inactive"}
{"smiles": "CCN1CCN(c2ccc(NC(=O)c3cccc(OCc4ccccc4)c3)cc2)CC1", "outcome": "inactive"}
{"smiles": "COC(C[C@@H](O)C[C@H](O)[C@H](C)OCc1ccccc1)OC", "outcome": "inactive"}
{"smiles": "CC(C)N1CCN(Cc2ccc(OCc3ccccc3)cc2)CC1CCO", "note": "(centres undefined)", "outcome": "inactive"}
{"smiles": "CC(=O)N[C@@H](C)c1nc2ccccc2n1CCCN1CCN(c2nc(-c3ccc(C)cc3)cs2)CC1", "outcome": "inactive"}
